Test results from PubChem BioAssay AID1851 (National Center for Advancing Translational Sciences (NCATS), 2009).
Where “and” joins values, the source holds several entries; their conditions need not be identical. Equal entries are not always repeated. In all, about 16,000 compounds went through this assay and about 2,600 (16%) were called active. Roughly 20% stayed inconclusive and do not appear here. A selection follows. Unmarked numbers belong to inactive results. Calls follow the shape of the dose curve; as a rule, active = well fitted curve in the direction sought with a large enough effect; inconclusive = small, poorly fitted or top-dose-only effect, or effect the other way; inactive = no such curve, though single readings can be large or run the other way.

Molecular target: Cytochrome P450 2D6 (Homo sapiens) (UniProt P10635)
Assay: Cytochrome panel assay with activity outcomes
Details: recombinant CYP, pro-luciferin dealkylation, luminescence, p450-cyp2d6; series mostly up to 57.1 µM; activity, negative = inhibition: at the top concentration
% is scaled to controls: 0 for no effect and ±100 for the full control effect.

Chain of Cytochrome P450 2D6 (Homo sapiens) (P10635 whole entry, looked up): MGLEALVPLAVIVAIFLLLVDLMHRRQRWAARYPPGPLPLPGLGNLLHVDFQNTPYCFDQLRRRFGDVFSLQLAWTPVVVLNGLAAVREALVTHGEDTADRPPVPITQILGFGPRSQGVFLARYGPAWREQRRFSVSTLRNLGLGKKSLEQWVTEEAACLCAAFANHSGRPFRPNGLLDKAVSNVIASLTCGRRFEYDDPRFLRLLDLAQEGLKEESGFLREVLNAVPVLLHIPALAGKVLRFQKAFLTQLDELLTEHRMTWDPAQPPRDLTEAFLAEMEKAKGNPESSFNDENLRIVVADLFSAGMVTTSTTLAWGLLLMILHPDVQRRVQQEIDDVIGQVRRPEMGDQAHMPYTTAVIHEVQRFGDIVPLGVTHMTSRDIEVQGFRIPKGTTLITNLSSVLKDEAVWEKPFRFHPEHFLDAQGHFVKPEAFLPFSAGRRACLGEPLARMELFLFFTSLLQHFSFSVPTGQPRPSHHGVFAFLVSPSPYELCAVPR

SMILES | activity, negative = inhibition | AC50
O=C(O)c1cccc2cccc(-c3cccc4cccc(C(=O)O)c34)c12 | -12.7% [at 11.4 µM] | 
CO[C@H]1C[C@@H]2C[C@H](O)C[C@@H](CC(=O)O[C@@H](/C=C\CC(C)C)C[C@@H]3CC[C@H](C)[C@@H](C1)O3)O2 | -2.62% [at 11.4 µM] | 
Cc1ccc2[nH]c3c(c2c1)CN(C(=O)CN1c2ccc(F)cc2CCC1C)CC3 (stereo not given) | -14.4% | 
CSC(=NC#N)N1CCN(c2ccc(Cl)cc2)CC1 |  | 0.316 µM (active)
CC(=O)Nc1ccc(N2C(=O)CSC2c2c(F)cccc2Cl)cc1 (stereo not given) | -25.8% | 
Cn1c(=O)c(-c2ccc(Cl)cc2)nc2cnc(Nc3ccccc3)nc21 | -3.12% | 
O=C1[C@H]2[C@H]3[C@H](O)[C@H](O)C/C(=N/OCc4ccccc4)[C@@H]3CC[C@@H]2C(=O)N1C[C@@H]1CCCO1 | 10% [at 11.4 µM] | 
CCC(CC)C(=O)Nc1c2cnn(-c3ccccc3)c2nc(=O)n1-c1ccccc1 | -3.81% | 
O=S(=O)(N/N=C/c1ccc2c(c1)OCCO2)c1ccc(Cl)cc1 | -9.99% | 
Cn1c(=O)c2[nH]c(COCc3nc4c([nH]3)c(=O)n(C)c(=O)n4C)nc2n(C)c1=O | 3.11% [at 11.4 µM] | 
COc1cc2c(cc1OC)C(C(=O)N1CCOCC1)C(c1cccs1)N(C)C2=O (stereo not given) | 10.7% | 
CCc1ccccc1NC(=O)c1ccc(F)c(S(=O)(=O)N2CCC(C(N)=O)CC2)c1 | -13.2% | 
CCN1CCCC1CNC(=O)C1c2cc(OC)c(OC)cc2C(=O)N(C)C1c1cccnc1 (stereo not given) | 1.99% | 
CCCc1c(OCCCOc2ccc(OCC(=O)O)cc2)ccc(CC=O)c1O | 10.9% | 
Cn1c(=O)c(-c2ccc(Cl)cc2)nc2cnc(Oc3cccc(Cl)c3)nc21 | 0.522% | 
CCn1c(SCC(=O)c2ccc3ccccc3c2)nnc1-c1cccs1 |  | 14.1 µM (active)
N#C/C(=C(\O)C(=O)O)c1ccc(-c2cccc3ccccc23)cc1 | 14.5% [at 11.4 µM] | 
Cc1ccc(S(=O)(=O)ON=C2CCN(S(=O)(=O)c3ccccc3)CC2)cc1 | -26.8% | 
COc1ccc2[nH]cc(CCNc3ccnc(-c4cccnc4)n3)c2c1 |  | 1.26 µM (active)
CN(C)CCCN1c2ccccc2Sc2ccc(C(F)(F)F)cc21 |  | 794 nM (active) and 398 nM (active)
Cc1cc(=O)c2c(O)c(O)ccc2o1 | -8.29% | 
Cc1cccc(NC(=O)Cn2c(=O)n3nc(CCn4nc(C)cc4C)nc3c3ccccc32)c1 |  | 14.1 µM (active)

SMILES | activity, negative = inhibition | AC50
CC[N+](C)(CC)CCOC(=O)C1c2ccccc2Oc2ccccc21 |  | 3.98 µM (active)
COc1ccc(Br)cc1C(=O)Nc1ccc(Cc2ccncc2)cc1 |  | 0.0398 µM (active)
CCCN(CCC)CCNC(=O)C1CCCN(S(=O)(=O)c2ccc3c(c2)oc(=O)n3C)C1 (stereo not given) | -10.6% | 
CCc1nnc(NC(=O)c2cc(-c3ccccc3)nn2-c2ccccc2)s1 | -15.9% | 
O=c1cnc2cnc(Nc3ccccc3)nc2n1C1CC1 | 3.9% | 
CCNc1nc(Oc2c(Cl)cccc2Cl)cc(C(F)(F)F)n1 | -16.5% | 
COc1ccc2nc(NCN3C(=O)c4ccccc4C3=O)sc2c1 | -19.6% [at 11.4 µM] | 
CC(=C\C(=O)O)/C(=C/c1ccccc1)C(=O)O | -7.05% | 
Cc1ccc(C)c(NC(=O)C2(C)CC3c4ccccc4C2c2ccccc23)c1 (stereo not given) |  | 0.2 µM (active)
CCc1cc2c(nc1CC)CCN(CC/C(C)=N/O[C@@H](C)c1cc(-c3c(C)cc(C)cc3C)no1)C2 | -13.3% [at 11.4 µM] | 
COc1ccc(CNC(=O)c2csc(Cc3ccc(Cl)cc3)n2)cc1 |  | 14.1 µM (active)
Cc1noc(C)c1-c1nc(NC2CCNCC2)c2ccccc2n1 | -9.54% | 
COCCNc1nc(-c2c(C)noc2C)nc2ccccc12 | -6.93% | 
COc1ccc2c(c1)Cc1sc(NC(=O)c3ccco3)nc1-2 | -9.14% | 
CN(C)Cc1ccccc1-c1nc(NCc2ccccc2)c2ccccc2n1 |  | 20 µM (active)
NNC(=O)Cc1cccnc1 | 8.36% [at 11.4 µM] | 
N#C/C(=C\c1cccs1)C(=O)NCC1CCCO1 (stereo not given) | -25.9% | 
O=c1c(-c2ccccc2)nc2cnc(N3CCNCC3)nc2n1-c1ccccc1 | -14.5% | 
COc1ccc(Oc2nc(C)cc(C)c2S(=O)(=O)c2ccc(C)cc2)cc1 | -5.88% | 
Cc1nc(N/N=C/c2ccccc2)nc(N(C)c2ccccc2)c1[N+](=O)[O-] | 4.53% | 
CC(C)c1ccc(O)c(NC(=O)c2ncn[nH]2)c1 | 2.24% | 
Cc1ccc(-n2nc3c(c2NC(=O)c2cccs2)CSC3)cc1 | 5.05% | 

SMILES | activity, negative = inhibition | AC50
FC(F)(F)c1ccccc1-c1nccc(NCc2cccs2)n1 |  | 25.1 µM (active)
Cn1cc(-c2nc3cncnc3n(Cc3ccc(F)cc3)c2=O)c2ccccc21 | 11.3% | 
COc1ccc(Oc2ncc3ncc(=O)n(C[C@H]4CCCO4)c3n2)cc1 | 4.88% | 
Cc1cccc(CNc2cc(-c3cccc(NS(C)(=O)=O)c3)ncn2)c1 | -19.4% | 
Oc1ccc2ccccc2c1Cc1c(O)ccc2ccccc12 | 3.09% [at 11.4 µM] | 
C#CCCCO/N=C1/C[C@@H](O)[C@@H](O)[C@@H]2[C@H]3C(=O)N(c4ccc(F)cc4F)C(=O)[C@@H]3CC[C@H]12 | -3.2% [at 11.4 µM] | 
CC(=O)OC[C@@H]1O[C@H](C/C=N\O[C@@H](C)c2cn([C@H]3COC[C@H]3O)nn2)C=C[C@@H]1OC(C)=O | 10.3% [at 11.4 µM] | 
CC(Sc1nnc(Cc2cccs2)n1C1CCCCC1)C(N)=O (stereo not given) | 2.37% | 
Cc1ccc(C(=O)NNC(=O)c2cc3cc4ccccc4nc3s2)cc1 | 19.3% | 
Cc1ccccc1CN1CCN(CC(=O)NCCCN2CCN(c3ccc(F)cc3)CC2)C1=O |  | 6.31 µM (active)
CCN1CCc2nc(NC(=O)CC(c3ccccc3)c3ccccc3)sc2C1 |  | 0.316 µM (active)
O=C1Nc2ccc(F)cc2C12SCCS2 | -4.91% | 
Cc1cc2nc(-c3ccc(SCC(=O)N4CCc5ccccc54)nc3)[nH]c2cc1C | -4.65% | 
CN(C)C(=O)CN(c1ccc2c(c1)OCO2)S(C)(=O)=O |  | inactive
CO[C@H]1COC(=O)[C@@H](C)COC(=O)[C@@H](COCc2ccccc2)NC(=O)C/C=C\[C@H]1C | 6.49% [at 11.4 µM] | 
O=C(O)/C=C/c1cn(-c2ncc(C(F)(F)F)cc2Cl)c2ccccc12 | 14.4% | 
Cc1ccc(SCC(=O)NNC(=O)C2CCCCC2)cc1 | -7.86% | 
Cc1ccc(C)c(C(=O)CN2C3=NCCCN3c3ccccc32)c1 |  | 0.01 µM (active)
O=C(c1cc(C(F)(F)F)cc(C(F)(F)F)c1)N1CCC2(CC1)CN(Cc1ccncc1)C2 | -19% | 
O[C@@](CCN1CCCCC1)(c1ccccc1)C1CCCCC1 |  | 5.01 µM (active) and 1.26 µM (active)
Cc1ccc(C(CC(N)=O)c2ccco2)cc1 (stereo not given) | 1.48% | 
CCOC(=O)N1CCC(NC(=O)CCC(=O)N2CC(C)Oc3ccc(C)cc32)CC1 (stereo not given) | -4.46% | 

SMILES | activity, negative = inhibition | AC50
COc1cc2c3cc1Oc1cc(ccc1O)C[C@@H]1c4c(cc(OC)c(O)c4Oc4ccc(cc4)C[C@H]3[N+](C)(C)CC2)CC[N+]1(C)C | 8.34% [at 11.4 µM] | 
CN1CCN(c2ncc3nc(-c4ccc(F)cc4)c(=O)n(Cc4cccs4)c3n2)CC1 | -9.25% | 
CC1(C)Cc2c(ccc3ccccc23)C(=O)N1 | 22.3% | 
CCN(CC)C(=O)c1sc2[nH]c(=S)n(-c3ccccc3)c(=O)c2c1C | -9.98% | 
Cc1nonc1NC(=O)OCCN1CCOC1=O | -3.81% | 
COc1ccc2c(=O)cc(-c3ccncc3)oc2c1OC | 12.2% [at 11.4 µM] | 
O=[N+]([O-])c1ccc(N2CCCC2)cc1NCc1ccccc1 | 2.63% | 
CCNC(=S)NNC(=O)Cc1ccccc1 | 9.05% | 
Cn1nnnc1SCc1ccccc1[N+](=O)[O-] | -7.73% | 
CN(C)Cc1ccccc1-c1ccc2ncnc(N(C)Cc3ccco3)c2c1 |  | 2 µM (active)
Cc1ccc(-c2ccnc(=S)[nH]2)cc1 | -14.8% | 
Cc1ccc(S(=O)(=O)N2CCN(C(=O)c3ccccc3)C2C(C)C)cc1 (stereo not given) |  | 14.1 µM (active)
CC(C)=CCC/C(C)=C/CO/N=C1/C[C@@H](O)[C@@H](O)[C@@H]2[C@@H]3C(=O)N(Cc4ccc5c(c4)OCO5)C(=O)[C@H]3CC[C@@H]12 | -7.94% [at 11.4 µM] | 
CCOC(=O)C1CCCN(C(=O)C2CCN(S(=O)(=O)N3CCC4(CC3)OCCO4)CC2)C1 (stereo not given) | 22.9% | 
CNc1ncnc2c1ncn2[C@H]1C[C@@H](OP(=O)(O)O)[C@H](COP(=O)(O)O)O1 | 2.01% | 
O=C(CCC(=O)Nc1ccccc1)NNC(=O)c1cccs1 | 11.3% | 
N=C(C[C@@H](O)COc1ccccc1-c1ccccc1)N1CCCCC1 |  | 31.6 µM (active)
FC(F)(F)c1ccccc1-c1ccc2ncnc(NC3CC3)c2c1 |  | 20 µM (active)
N[C@@H](Cn1cc(F)c(=O)[nH]c1=O)C(=O)O | 9.04% | 
O=C(c1ccc2ncsc2c1)N1CCN(c2ccc(O)cc2)CC1 | 4.08% | 
O=C(N=NC(=O)c1ccc2c(O)n(C3CCCCC3)c(O)c2c1)c1cccnc1 | 15.3% | 
O=C(Cc1csc(Nc2nc(=S)[nH]c3ccccc23)n1)NCc1cccc(Cl)c1 | -28% | 

SMILES | activity, negative = inhibition | AC50
COCCOC(=O)C1=C(C)NC(=O)N(C(C)=O)C1c1ccc(Cl)cc1 (stereo not given) | 1.76% | 
Cc1cnc(CNc2cc(-c3ccccc3C)ncn2)cn1 | -0.691% | 
Cc1ccc(-c2c(C)sc(NC(=O)C3C4CCC(O4)C3C(=O)O)c2C(=O)OC(C)C)cc1 (stereo not given) | -5.58% | 
CC(=O)Nc1ccc(S(=O)(=O)NC2(C(F)(F)F)NC(=O)N(c3ccc(Cl)cc3)C2=O)cc1 (stereo not given) | 5.87% | 
Nc1cc(=O)[nH]c(N)n1 | 5.2% | 
COCC(=O)O[C@]1(CCN(C)CCCc2nc3ccccc3[nH]2)CCc2cc(F)ccc2[C@@H]1C(C)C |  | 0.316 µM (active)
CC(C)c1ccc(N2C(=O)CC(Sc3nc4ccccc4o3)C2=O)cc1 (stereo not given) | -3.25% | 
CSc1nc2c(c(=O)[nH]1)C(c1ccncc1)C(C(=O)OC(C)C)=C(C)N2 (stereo not given) | -16.1% | 
Cc1ccc(S(=O)(=O)N2CCN(S(C)(=O)=O)C2)cc1 | 0.939% | 
O=C(O)CCCC[C@H]1CCSS1 | 2.47% | 
CC(=O)c1cn(CCCCCCCCCCn2cc(C(C)=O)c(=O)[nH]c2=O)c(=O)[nH]c1=O | 10.7% | 
COC(=O)[C@H](N)Cc1ccc(Cl)cc1 | -5.04% | 
COCCn1c(=O)c(-c2ccc(Cl)cc2)nc2cnc(Oc3ccccc3)nc21 | -2% | 
Cc1ccc(Nc2ccc(-n3ccnc3)nn2)cc1C |  | 2.51 µM (active)
CCOc1ccc(N2C(=O)/C(=C/c3cc(OC)c(OC)c(OC)c3)N(CC(=O)OC)C2=S)cc1 | -3.36% | 
COc1ccccc1CN(Cc1cc2cc3c(cc2[nH]c1=O)OCCO3)Cc1nnnn1Cc1ccco1 |  | 14.1 µM (active)
CCOc1ccccc1NC(=O)CSc1nnc(-c2cnccn2)n1C |  | 12.6 µM (active)
O=C(Cn1cnc([N+](=O)[O-])n1)N/N=C/c1ccccc1O | 24.4% | 
CN(C)c1nc(C#N)nc(N2CCOCC2)n1 | 9.46% | 
COCCCNC(=O)C1CCN(S(=O)(=O)N(CC(C)C)CC(C)C)CC1 | 8.44% | 
CCC(C)NC(=O)c1c(C)cc(=O)oc1C (stereo not given) | 4.71% | 
c1ccc2cc(C3=NCCN3)ncc2c1 | -18.2% | 
